# Source: PubChem BioAssay
# Where “and” joins values, the source holds several entries; their conditions need not be identical. Equal entries are not always repeated. Results filed as inconclusive are left out. Calls of active or inactive are those of the source. Unless noted, no cut-off is given here; in the data, nearly all actives have AC50 up to about 30 µM.
# Legend:
# [1] = test system: Hepatitis C virus NS3 helicase; assay: blockers of NS3h binding to ssDNA – biochemical, fluorescence polarization, LOPAC1280 library, primary screen (AID 687035; in the data active = inhibition above about 37%); conditions: Purified HCV NS3 helicase, Cy5-dT15 ssDNA binding fluorescence polarization; stronger effect = higher value; concentration not given here
# [2] = compounds altering Cy5-DNA-NS3h complex signal – biochemical, LOPAC1280, artefact control for HCV NS3 helicase inhibitor project (AID 687037; call rule not given here); conditions: Cy5-DNA-NS3h complex fluorescence interference counterscreen
# [3] = viability loss in pontine glioma line – cell-based, SU-DIPG-XIII, MIPE4.0, CellTiter-Glo, qHTS, dose response (AID 1347061; cut-off not given, nearly all actives have AC50 up to about 37 µM;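 note: cells exposed to compound for 48 hours before readout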); conditions: CellTiter-Glo ATP luminescence
# [4] = viability loss in pontine glioma line – cell-based, JHH-DIPG-1, MIPE4.0, CellTiter-Glo, qHTS, dose response (AID 1347062; cut-off not given, nearly all actives have AC50 up to about 27 µM); conditions: JHH-DIPG-1 viability, CellTiter-Glo ATP luminescence
# [5] = growth inhibition of DIPG cells – cell-based, MIPE4.0 library, CellTiter-Glo luminescence, qHTS (AID 1347066); conditions: SU-DIPG-VI viability, CellTiter-Glo ATP luminescence;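 note: cells exposed to compound for 48 hours before readout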
# [6] = growth inhibition of DIPG cells – cell-based, MIPE5.0 library, qHTS (AID 1347068; cut-off not given, nearly all actives have IC50 up to about 30 µM); conditions: SU-DIPG-XXV viability
# [7] = viability loss in pontine glioma line – cell-based, SU-DIPG-IV, MIPE4.0, CellTiter-Glo, qHTS, dose response (AID 1347063); conditions: CellTiter-Glo ATP luminescence;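 note: compound exposure lasted 48 hours before the viability readout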
# [8] = biological target: ATP-dependent translocase ABCB1 (Homo sapiens) (UniProt P08183); assay: P-glycoprotein substrate transport blockade – cell-based (AID 377; in the data active = fluorescence slope change above about 50%); conditions: MDR1-expressing cells, fluorescent substrate accumulation slope; stronger effect = higher value; concentration not given here
# [9] = viability loss in pontine glioma line – cell-based, SU-DIPG-XVII, MIPE5.0, CellTiter-Glo, qHTS, dose response (AID 1347060; cut-off not given, nearly all actives have AC50 up to about 26 µM); conditions: CellTiter-Glo ATP luminescence
# [10] = viability loss in pontine glioma line – cell-based, SU-DIPG-XIII, MIPE5.0, CellTiter-Glo, qHTS, dose response (AID 1347064; cut-off not given, nearly all actives have AC50 up to about 23 µM); conditions: CellTiter-Glo ATP luminescence
# [11] = JHH-DIPG-1 glioma cell viability, MIPE5.0 library, CellTiter-Glo luminescence, qHTS (AID 1347067; cut-off not given, nearly all actives have AC50 up to about 26 µM;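 note: cells exposed to compound for 48 hours before readout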); conditions: JHH-DIPG-1 glioma viability, CellTiter-Glo ATP luminescence
# [12] = growth inhibition, single agent or in combination, cell-based, chromothripsis tumors, cisplatin or BGB combos (AID 1671449; in the data active = inhibition above about 80%;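 note: cells exposed for 96 hours; 0% = vehicle DMSO and 100% = killing by high DMSO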); conditions: LFS_MB_P medulloblastoma cells
# [13] = growth inhibition, single agent and combos, cell-based, chromothripsis tumors, cisplatin or BGB combos (AID 1671450; in the data active = inhibition above about 80%;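 note: cells exposed to compound for four days; 0% = vehicle DMSO and 100% = cell killing by high DMSO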); conditions: HDN33 neuroblastoma cells, stronger effect = higher value
# [14] = growth inhibition, single agents and combos, ICB984, cell-based, cisplatin or BGB combos, synergistic combos for chromothripsis tumors (AID 1671451; call rule not given here;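 note: cells exposed for 96 hours before readout; 0% = vehicle DMSO and 100% = killing by high DMSO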); conditions: ICB984 medulloblastoma cells, drug combinations, stronger effect = higher value
# [15] = growth inhibition, single agents and combos, LFS_MB_1R, cell-based, cisplatin or BGB combos, synergistic combos for chromothripsis tumors (AID 1671452; in the data active = inhibition above about 80%;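 note: cells exposed for 96 hours before readout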); conditions: LFS_MB_1R medulloblastoma cells, stronger effect = higher value
# [16] = growth inhibition, single agents and combos, HTB85, cell-based, BGB or cisplatin IC20 combos, synergistic combos for chromothripsis tumors (AID 1671453; in the data active = inhibition above about 80%;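 note: cells exposed for 96 hours before readout; 0% = vehicle DMSO and 100% = high DMSO killing control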); conditions: HTB85 osteosarcoma cells, drug combinations, stronger effect = higher value
# [17] = growth inhibition, MDA-MB-436, cell-based, BGB or cisplatin combos, synergistic combos for chromothripsis tumors (AID 1671458; call rule not given here;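 note: cells exposed for 96 hours; 0% = vehicle DMSO and 100% = killing by high DMSO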); conditions: MDA-MB-436 breast carcinoma growth inhibition, drug combinations, stronger effect = higher value
# [18] = BT084 cell growth, single and combined drugs, ICGC_MB145, cisplatin and BGB IC40 combos (AID 1671461; in the data active = inhibition above about 80%;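 note: cells exposed to drugs for 96 hours; 0% = vehicle DMSO and 100% = high DMSO full killing control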); conditions: BT084 medulloblastoma cells, drug combinations, stronger effect = higher value
# [19] = RCMB18 cell growth, single agent and combined, cisplatin and BGB IC40 combos (AID 1671462; in the data active = inhibition above about 80%;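 note: cells exposed to compound for four days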); conditions: RCMB18 medulloblastoma cells, stronger effect = higher value
# [20] = CRL1545 cell growth, single agent and combined, cisplatin and BGB IC20 combos (AID 1671464; in the data active = inhibition above about 80%;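 note: cells exposed to compound for 96 hours before readout; 0% = vehicle DMSO and 100% = high DMSO killing control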); conditions: CRL1545 osteosarcoma cells, stronger effect = higher value
# [21] = measured here: combination with BGB IC40, at 0.05 µM
# [22] = measured here: with BGB IC20 combination, at 0.5 µM
# [23] = measured here: with cisplatin IC20 combination, at 0.5 µM
# [24] = measured here: combination with cisplatin, at 0.5 µM
# ATP-dependent translocase ABCB1 (Homo sapiens), sequence (P08183 whole entry, looked up): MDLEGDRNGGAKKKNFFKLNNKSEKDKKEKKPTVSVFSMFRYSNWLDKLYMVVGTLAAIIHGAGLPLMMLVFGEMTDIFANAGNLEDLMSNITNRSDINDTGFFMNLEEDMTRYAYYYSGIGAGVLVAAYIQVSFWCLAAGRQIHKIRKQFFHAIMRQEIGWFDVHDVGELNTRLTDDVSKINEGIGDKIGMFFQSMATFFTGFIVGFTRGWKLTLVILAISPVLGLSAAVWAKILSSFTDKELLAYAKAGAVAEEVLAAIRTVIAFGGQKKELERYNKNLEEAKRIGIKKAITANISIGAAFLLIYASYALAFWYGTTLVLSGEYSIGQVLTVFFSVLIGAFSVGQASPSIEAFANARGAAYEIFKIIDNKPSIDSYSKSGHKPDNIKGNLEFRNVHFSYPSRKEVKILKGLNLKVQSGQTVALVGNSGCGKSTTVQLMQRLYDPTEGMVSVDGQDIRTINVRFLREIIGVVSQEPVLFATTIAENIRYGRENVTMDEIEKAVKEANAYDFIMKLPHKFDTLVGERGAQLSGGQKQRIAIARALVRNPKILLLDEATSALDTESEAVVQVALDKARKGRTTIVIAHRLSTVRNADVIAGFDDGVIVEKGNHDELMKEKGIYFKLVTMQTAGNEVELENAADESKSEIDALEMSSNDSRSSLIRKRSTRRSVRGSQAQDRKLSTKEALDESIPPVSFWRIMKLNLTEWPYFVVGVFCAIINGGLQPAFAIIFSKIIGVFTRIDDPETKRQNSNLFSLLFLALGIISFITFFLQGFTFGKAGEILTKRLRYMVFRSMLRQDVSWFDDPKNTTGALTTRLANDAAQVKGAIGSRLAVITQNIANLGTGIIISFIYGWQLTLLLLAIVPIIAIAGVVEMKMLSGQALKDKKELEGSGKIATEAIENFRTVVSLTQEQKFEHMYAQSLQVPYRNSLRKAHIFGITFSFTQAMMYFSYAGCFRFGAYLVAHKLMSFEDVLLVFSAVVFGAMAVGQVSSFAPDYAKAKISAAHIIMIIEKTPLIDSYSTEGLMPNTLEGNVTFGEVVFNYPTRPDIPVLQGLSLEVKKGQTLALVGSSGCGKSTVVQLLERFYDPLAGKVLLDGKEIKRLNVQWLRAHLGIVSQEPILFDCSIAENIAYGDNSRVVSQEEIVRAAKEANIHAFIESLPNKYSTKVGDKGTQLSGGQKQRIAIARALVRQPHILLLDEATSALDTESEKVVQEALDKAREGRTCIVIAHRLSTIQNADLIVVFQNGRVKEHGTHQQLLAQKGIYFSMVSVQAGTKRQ
compound,measurement,setting,value
NC(N)=NC(N)=Nc1ccccc1,inhibition,[1],-3% (inactive)
same,fluorescence ratio (interference),[2],1 (inactive)
CC1=C(/C=C/C(C)=C/C=C/C(C)=C/C=C/C=C(C)/C=C/C=C(C)/C=C/C2=C(C)CCCC2(C)C)C(C)(C)CCC1,outcome,[3],inactive
same,outcome,[4],inactive
same,outcome,[5],inactive
same,outcome,[6],inactive
COc1ccc(-c2cc(=O)c3c(O)cc(O)cc3o2)cc1O,AC50,[3],11.8 µM (active)
same,AC50,[5],10.5 µM (active)
CC[C@H]1OC(=O)[C@H](C)[C@@H](O[C@H]2C[C@@](C)(OC)[C@@H](O)[C@H](C)O2)[C@H](C)[C@@H](O[C@@H]2O[C@H](C)C[C@H](N(C)C)[C@H]2O)[C@](C)(O)C[C@@H](C)/C(=N\OCOCCOC)[C@H](C)[C@@H](O)[C@]1(C)O,outcome,[3],inactive
same,outcome,[4],inactive
same,outcome,[7],inactive
same,outcome,[5],inactive
c1coc(CNc2ncnc3nc[nH]c23)c1,fluorescence slope change,[8],8.8% (inactive)
same,outcome,[9],inactive
same,outcome,[3],inactive
same,outcome,[4],inactive
same,outcome,[7],inactive
same,outcome,[10],inactive
same,outcome,[5],inactive
same,outcome,[11],inactive
same,outcome,[6],inactive
COc1cc(O)c2c(c1)C(=O)c1cc(C)cc(O)c1C2=O,outcome,[3],inactive
same,outcome,[4],inactive
same,outcome,[5],inactive
Nc1ccc(S(=O)(=O)Nc2ncccn2)cc1,outcome,[3],inactive
same,outcome,[4],inactive
same,outcome,[7],inactive
same,outcome,[5],inactive
O=C(CCc1ccc(O)cc1)c1c(O)cc(O)cc1O,inhibition,[1],-4% (inactive)
same,fluorescence ratio (interference),[2],1 (inactive)
same,outcome,[9],inactive
same,outcome,[4],inactive
same,outcome,[10],inactive
same,outcome,[11],inactive
same,outcome,[6],inactive
C[N+](C)(C)CCO,inhibition,[1],-3% (inactive)
same,fluorescence ratio (interference),[2],1 (inactive)
CN1C2CCC1CC(OC(=O)C(CO)c1ccccc1)C2 (stereo not given),inhibition,[1],0% (inactive) and -1% (inactive)
same,fluorescence ratio (interference),[2],0.9 (inactive) and 1.1 (inactive)
same,outcome,[3],inactive
same,outcome,[4],inactive
same,outcome,[10],inactive
same,outcome,[5],inactive
same,outcome,[6],inactive
COc1cc2c(cc1OC)[C@@H]1C(=O)c3ccc4c(c3O[C@@H]1CO2)C=CC(C)(C)O4,AC50,[3],23.5 µM (active)
same,AC50,[11],18.6 µM (active)
same,outcome,[6],inactive
CCCc1nn(C)c2c(=O)[nH]c(-c3cc(S(=O)(=O)N4CCN(C)CC4)ccc3OCC)nc12,outcome,[9],inactive
same,outcome,[4],inactive
same,outcome,[7],inactive
same,outcome,[10],inactive
same,outcome,[11],inactive
same,outcome,[6],inactive
O=c1c(O)c(-c2ccc(O)cc2O)oc2cc(O)cc(O)c12,inhibition,[1],-4% (inactive)
same,fluorescence ratio (interference),[2],1 (inactive)
same,outcome,[9],inactive
same,outcome,[3],inactive
same,outcome,[4],inactive
same,outcome,[7],inactive
same,outcome,[10],inactive
same,outcome,[5],inactive
same,outcome,[11],inactive
same,outcome,[6],inactive
CN(C)CCN(Cc1cccs1)c1ccccn1,inhibition,[1],-1% (inactive)
same,fluorescence ratio (interference),[2],1 (inactive)
COc1ccc(C(C)=O)c(O)c1,AC50,[3],0.0132 µM (active)
O=C(O)/C=C/c1ccc(O)c(O)c1,inhibition,[1],0% (inactive)
same,fluorescence ratio (interference),[2],1 (inactive)
same,AC50,[7],20.9 µM (active)
O=C(CCc1ccc(O)cc1)c1c(O)cc(O)cc1O[C@@H]1O[C@H](CO)[C@@H](O)[C@H](O)[C@H]1O,outcome,[3],inactive
same,outcome,[4],inactive
same,outcome,[7],inactive
same,outcome,[10],inactive
same,outcome,[5],inactive
same,outcome,[6],inactive
O=C(/C=C/C=C/c1ccc2c(c1)OCO2)N1CCCCC1,fluorescence slope change,[8],92.2% (active)
same,outcome,[9],inactive
same,outcome,[3],inactive
same,outcome,[4],inactive
same,outcome,[7],inactive
same,outcome,[10],inactive
same,outcome,[5],inactive
same,outcome,[11],inactive
same,outcome,[6],inactive
CCn1nc(C(=O)O)c(=O)c2cc3c(cc21)OCO3,fluorescence slope change,[8],14.5% (inactive)
same,inhibition,[1],-4% (inactive)
same,fluorescence ratio (interference),[2],1 (inactive)
same,inhibition,"[12]; at 0.5 µM, stronger effect = higher value",-4.36% (inactive)
same,inhibition,"[12]; measured here: combination with BGB IC20, at 0.005 µM",-22%
same,inhibition,"[12]; measured here: combination with BGB IC40, at 0.005 µM",-16.5%
same,inhibition,[12]; [21],-12.9%
same,inhibition,"[12]; measured here: combination with cisplatin, at 0.5 µM, stronger effect = higher value",-13.6%
same,inhibition,"[12]; measured here: combination with cisplatin, at 5 µM, stronger effect = higher value",-41.5%
same,inhibition,"[13]; BGB combo, at 5 µM",-23.8%
same,inhibition,[13]; at 0.5 µM,-7.41% (inactive)
same,inhibition,"[13]; cisplatin combo, at 5 µM",-10.5%
same,inhibition,[13]; [22],-15.2%
same,inhibition,[13]; [23],-1.32%
same,inhibition,"[13]; single agent, at 5 µM",-41.5%
same,inhibition,"[14]; BGB IC20 combo, at 0.005 µM",-15.8%
same,inhibition,"[14]; BGB IC40 combo, at 0.005 µM",-16.7%
same,inhibition,"[14]; BGB IC40 combo, at 0.05 µM",-9.96%
same,inhibition,[14]; at 0.5 µM,-5.52% (inactive)
same,inhibition,"[14]; cisplatin combo, at 0.05 µM",-9.96%
same,inhibition,"[14]; cisplatin combo, at 0.5 µM",-1.52%
same,inhibition,"[14]; cisplatin combo, at 5 µM",-43.4%
same,inhibition,"[14]; measured here: 5 uM single agent, at 5 µM",-20.7%
same,inhibition,[15]; at 0.5 µM,-36.2% (inactive)
same,inhibition,[15]; [21],-30.8%
same,inhibition,[15]; [24],-40.5%
same,inhibition,"[15]; measured here: combination with cisplatin, at 5 µM",15.7%
same,inhibition,[16]; at 0.5 µM,-28.8% (inactive)
same,inhibition,"[16]; measured here: with BGB IC20, at 0.5 µM",-63%
same,inhibition,"[16]; measured here: with BGB IC20, at 5 µM",5.32%
same,inhibition,"[16]; measured here: with cisplatin IC20, at 0.5 µM",-29.8%
same,inhibition,"[16]; measured here: with cisplatin IC20, at 5 µM",-12.6%
same,inhibition,"[16]; single agent, at 5 µM",-6.73%
same,inhibition,[17]; at 0.5 µM,-10.8% (inactive)
same,inhibition,"[17]; measured here: BGB combination, at 0.5 µM",-3.35%
same,inhibition,"[17]; measured here: BGB combination, at 5 µM",-16.6%
same,inhibition,"[17]; measured here: cisplatin combination, at 0.5 µM",-23.3%
same,inhibition,"[17]; measured here: cisplatin combination, at 5 µM",-13.2%
same,inhibition,[18]; at 0.5 µM,-21.7% (inactive)
same,inhibition,"[18]; cisplatin combination, at 0.5 µM",-15.5%
same,inhibition,"[18]; cisplatin combination, at 5 µM",-34.6%
same,inhibition,"[18]; measured here: BGB IC40 combination 0.05 uM, at 0.05 µM",-12.7%
same,inhibition,"[18]; single agent, at 5 µM",-10.2%
same,inhibition,[19]; at 0.5 µM,-22.9% (inactive)
same,inhibition,"[19]; cisplatin combo, at 5 µM",-5.51%
same,inhibition,"[19]; measured here: BGB IC40 combination, at 0.05 µM",-14.3%
same,inhibition,[19]; [24],-7.95%
same,inhibition,"[19]; single agent, at 5 µM",-10.2%
same,inhibition,[20]; at 0.5 µM,-33.4% (inactive)
same,inhibition,[20]; [22],-23%
same,inhibition,[20]; [23],-38.6%
same,inhibition,"[20]; single agent, at 0.05 µM",5.27%
same,inhibition,"[20]; single agent, at 5 µM",10.4%
C1CCc2nnnn2CC1,fluorescence slope change,[8],136% (active)
same,inhibition,[1],-2% (inactive)
same,fluorescence ratio (interference),[2],1 (inactive)
OCc1ccccc1O[C@@H]1O[C@H](CO)[C@@H](O)[C@H](O)[C@H]1O,outcome,[9],inactive
same,outcome,[3],inactive
same,outcome,[4],inactive
same,outcome,[7],inactive
same,outcome,[10],inactive
same,outcome,[5],inactive
same,outcome,[11],inactive
same,outcome,[6],inactive
O=C(/C=C/c1ccc(O)c(O)c1)OCCc1ccccc1,inhibition,[1],-2% (inactive)
same,fluorescence ratio (interference),[2],1 (inactive)
Cc1cc(O)c2c(c1)C(=O)c1cccc(O)c1C2=O,outcome,[9],inactive
same,outcome,[3],inactive
same,outcome,[7],inactive
same,outcome,[10],inactive
same,outcome,[11],inactive
same,outcome,[6],inactive
COc1ccc(-c2coc3cc(O)ccc3c2=O)cc1,outcome,[3],inactive
same,outcome,[4],inactive
same,outcome,[7],inactive
same,outcome,[5],inactive
